# Source: PubChem
# Only some compounds are listed: those with a hit (about 1.5% of all), similar ones and a draw of the others.
# USP1 inh – Inhibitors of USP1/UAF1: Primary Screen | recombinant USP1/UAF1, Ub-Rhodamine cleavage fluorescence | 0.23% of 390,000 active | Ubiquitin carboxyl-terminal hydrolase 1 (Homo sapiens), O94782 | Potency, µM (top dose mostly 57.1 µM), usual class: inhibitors; also: nearly all actives have a fitted effect of over 60% in size
#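 USP1/UAF1 complex at 1 nM was preincubated with compound for 15 min at room temperature, then Ub-Rho substrate (150nM final) was added. Fluorescence (480/540 nm) was read kinetically, 6 reads every 60 seconds.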
# GALK inh – qHTS Assay for Inhibitors of Human Galactokinase (GALK) | P51570 | Purified GALK, Kinase-Glo residual ATP luminescence | Potency, µM (titrated, usually from 57.5 µM), most hits filed as inhibitors | 0.007% of 270,000 active
#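 Kinase-Glo Plus luminescence measured ATP left after a 1 h room-temperature reaction. The reaction used 5 nM GALK, 100 uM galactose and 35 uM ATP at pH 8.0 (20 mM HEPES, 5 mM MgCl2, 60 mM NaCl, 1 mM DTT, 0.01% BSA).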
# Coupling enz – qHTS Assay for Inhibitors of Fructose-1,6-bisphosphate Aldolase from Giardia Lamblia: Coupling assay counterscreen; coupling enzyme system counterscreen, AmpLite Red fluorescence; activity change, negative = inhibition, % at 58.2 µM, hits read low; 0.67% of 290,000 active; AID 2472, 2010; in the data active = activity change below about -30%
#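 Counterscreen lacking aldolase: glyceraldehyde-3-phosphate coupling-enzyme reagent preincubated 10 min at RT with compound (at 57.5 uM final), then substrate/coupling system with AmpLite Red added; fluorescence read at 525/598 nm after 20 min RT.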
# TrxR1 substrate – qHTS Assay for Substrates of Mammalian Selenoprotein Thioredoxin Reductase 1 (TrxR1): qHTS | purified TrxR1 substrate turnover, NADPH consumption readout | Potency, µM (top dose mostly 114 µM) | 0.01% of 390,000 active; also: nearly all actives have a fitted effect of over 50% in size
# Target sequence (O89049 whole entry, looked up): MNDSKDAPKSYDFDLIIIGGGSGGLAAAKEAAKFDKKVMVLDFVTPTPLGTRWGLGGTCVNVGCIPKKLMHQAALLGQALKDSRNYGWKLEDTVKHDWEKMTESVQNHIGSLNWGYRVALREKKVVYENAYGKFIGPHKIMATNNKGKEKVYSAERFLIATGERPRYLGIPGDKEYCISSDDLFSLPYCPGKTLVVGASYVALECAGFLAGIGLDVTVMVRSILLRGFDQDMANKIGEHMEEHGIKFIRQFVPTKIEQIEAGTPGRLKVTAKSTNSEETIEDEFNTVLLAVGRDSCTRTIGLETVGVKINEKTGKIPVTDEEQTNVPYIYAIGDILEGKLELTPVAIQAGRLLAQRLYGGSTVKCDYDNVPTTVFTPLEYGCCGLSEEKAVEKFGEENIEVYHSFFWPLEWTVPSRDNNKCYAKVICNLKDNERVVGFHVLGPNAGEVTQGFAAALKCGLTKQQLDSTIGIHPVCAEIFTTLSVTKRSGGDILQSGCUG
#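 Rat TrxR1, dispensed at 90 nM, was prereduced with 400 uM NADPH (final) for 5 min at ~22 deg C, then incubated with compound 15 min before 400 uM selenite. A first-read NADPH fluorescence drop versus no-compound background flagged substrates.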
# TrxR1 inh – qHTS Assay for Inhibitors of Mammalian Selenoprotein Thioredoxin Reductase 1 (TrxR1): qHTS; Potency, µM (series often up to 114 µM), most hits filed as inhibitors; recombinant rTrxR1, NADPH fluorescence consumption, selenite substrate; 1% of 390,000 active; Thioredoxin reductase 1, cytoplasmic (Rattus norvegicus), O89049; also: nearly all actives have a fitted effect of over 65% in size
#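 Rat TrxR1 (90 nM in the dispensed reagent) was pre-reduced with 400 uM NADPH for 5 min at room temperature, then incubated with compound for 15 min. After 400 uM selenite was added, NADPH fluorescence (Ex 340/Em 450 nm) was followed for 8 min.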
# A number is an active result; i = inactive; ? = inconclusive; nt = no result given; ! = not active in a repeat; [ ] = dose if it differs, or a comment. Unless noted, calls follow the shape of the dose curve; as a rule, active = well fitted curve in the direction sought with a large enough effect; inconclusive = small, poorly fitted or top-dose-only effect, or another doubt; inactive = no such curve, though single readings can be large; an effect the other way counts as inactive or inconclusive.
SMILES,USP1 inh,GALK inh,Coupling enz,TrxR1 substrate,TrxR1 inh
Oc1ccc(/C=C/c2ccc(/C=C/c3ccc(O)cc3)c(Br)c2)cc1,nt,nt,nt,i,22µM
Cc1cccc(NC(=O)CSc2ccc(-c3ccco3)nn2)c1C,i,i,i,i,12.6µM
CN(Cc1ccccc1)S(=O)(=O)c1nnc(NC(=O)c2cccc(Cl)c2)s1,i,nt,nt,i,i
Cc1ccc2sc(N(CCCN(C)C)C(=O)c3nc4ccccc4s3)nc2c1C,i,i,i,i,i
O=C(/C=C/c1ccco1)NCc1ccc(F)cc1,i,i,i,i,?
COC(=O)CN1CC(=O)c2ccccc2S1(=O)=O,nt,nt,i,i,i
O=C(CSc1ccc(-c2ccco2)nn1)NCc1ccccc1,i,i,i,i,?
O=C(O)CSC1=NS(=O)(=O)c2ccccc21,nt,nt,nt,i[0.0914 µM],i
C[C@@H](c1ccccc1)N1C(=O)[C@H]2[C@H]3[C@H](O)[C@H](O)C/C(=N/NC(=O)OCc4ccccc4)[C@@H]3CC[C@@H]2C1=O,nt,nt,i,nt,nt
COc1ccc(C(=O)Nc2cc(OC)c(NC(=O)c3ccco3)cc2OC)cc1,i,i,-35.2,i,i
CC1=C(CC(=O)c2ccc(Cl)cc2)C(=O)c2ccccc2C1=O,?,i,-40,i,?
O=C(Nc1nccs1)[C@@H]1CC=C[C@@H]2CCN(C3CCCCC3)C(=O)[C@@H]21,nt,nt,nt,i,?
N#CC1=C2SCN(Cc3ccccc3)CN2C(=O)CC1c1ccc2c(c1)OCO2 (stereo not given),i,i,-31.8,i,?
Nc1ccc(C(Cc2ccnc3ccccc23)Cc2ccnc3ccccc23)cc1,nt,nt,nt,i,i
Cc1ccc(CNc2ccc3c(c2)OCO3)c(C)c1,nt,i,-37,nt,nt
CCOC(=O)C(=Cc1ccc(-n2cncn2)cc1)C(=O)OCC,i,i,i,i,22.4µM
CCOC(=O)/C=C/C(=O)OCC(=O)Nc1ccc(Cl)cc1Cl,i,i,i,i,?
C[C@H](Cc1ccc(O)c(O)c1)[C@@H](C)Cc1ccc(O)c(O)c1,nt,nt,nt,i,12.6µM
Cc1oc2c(c1C(=O)N1CCC(C)CC1)C(=O)c1ccccc1C2=O,?,nt,-46.4,i,i
CC(=O)OC1CC[C@]2(C)C(CC(OC(C)=O)[C@@]3(C)C4=CC(=O)OC(c5ccoc5)[C@]4(C)CCC23)C1(C)C (stereo not given in full),nt,nt,i,nt,nt
CC1=CC(=O)C2=C(C)CC[C@H]3[C@H](C)C(=O)O[C@@H]3C12 (stereo not given in full),nt,nt,i,nt,nt
COc1ccc(C(O)(CCN2CCCCC2)C2CCCCC2)cc1 (stereo not given),i,i,i,i,2.82µM
O=C(CSc1nnc(-c2ccncc2)n1Cc1ccco1)c1ccc(Cl)cc1,i,i,i,i,32µM
CO[C@H]1COC(=O)CCC[C@@H](C)[C@H](OC)COC(=O)[C@H]2CCCN2C(=O)C/C=C\[C@@H]1C,nt,nt,i,nt,nt
CCCN1CNc2c(c(=O)[nH]c(=S)n2CCc2cc(C)ccc2C)C1,nt,nt,nt,i,i
SMILES,USP1 inh,GALK inh,Coupling enz,TrxR1 substrate,TrxR1 inh
O=S(=O)(c1ccccc1)c1nc(-c2ccccc2)oc1N1CCCCC1,i,i,i,i,44.7µM
Cc1cc(O)c(C)c2sc(N)nc12,nt,nt,i,nt,nt
CC(=O)OCC1OC(Oc2cc(OC(C)=O)c3c(=O)cc(-c4ccc(OC(C)=O)c(OC(C)=O)c4)oc3c2)C(OC(C)=O)C(OC(C)=O)C1OC(C)=O (stereo not given),nt,nt,i,nt,nt
N=C1/C(=C/c2coc3ccccc3c2=O)C(=O)N=C2SC(c3ccco3)=NN12,i,i,i,i,50.1µM
COc1ccc(N/N=C(/C#N)S(=O)(=O)c2nsc(C)c2C#N)cc1,i,?,i,i,?
Cc1ccc(-c2cc(C(=O)NCCCn3ccnc3)c3cc(Br)ccc3n2)o1,i,i,i,i,14µM
Cc1ccc(O)c(C(=O)c2cc(C#N)c(=O)n(-c3nccs3)c2)c1,17.8µM,i,i,i,i
CC1(C)Cc2c(C#N)c(NC3CCCCC3)nc(-c3ccco3)c2CO1,nt,i,-30,nt,nt
Cc1cc(=O)oc2cc(OC(=O)c3ccco3)ccc12,i,i,i,i,71µM
O=C(CCOc1ccccc1)N(Cc1cccnc1)c1nc2c(F)cc(F)cc2s1,i,nt,nt,i,?
CCCC(=O)OCCNc1cc(Sc2nccn2C)c2nonc2c1[N+](=O)[O-],i,i,i,i,0.56µM
Clc1ccc(-c2nnc(-c3ccco3)nc2N2CCCCC2)cc1,i,i,i,i,6.3µM
CCN(C(=O)COC(=O)/C=C/c1ccc(OC)c(OC)c1)c1c(N)n(Cc2ccccc2)c(=O)[nH]c1=O,i,nt,nt,i,i
O=C(Nc1ncc(Cc2ccccc2)s1)C1CCN(C(=O)c2ccco2)CC1,nt,nt,nt,i,i
O=C/C=C/c1ccc(O)cc1,nt,nt,i,nt,nt
COC1=C(Br)C(=O)c2nc(C)ccc2C1=O,25.1µM,nt,nt,nt,nt
CCCn1nc(C(=O)Oc2ccc3c(C)cc(=O)oc3c2)c2ccccc2c1=O,i,i,i,i,50µM
Cc1cc(O)c(C=O)c2c1C(=O)Oc1c(CO)c(O)c3c(c1O2)C(O)OC3=O (stereo not given),?,i,i,i,50µM
O=C(CSc1nnc(-c2ccncc2)n1Cc1ccco1)Nc1ccccc1Cl,i,i,i,i,i
Cc1ccc(-c2nc3ccccc3o2)cc1NC(=O)C(C)Oc1ccccc1 (stereo not given),nt,nt,nt,i,i
Cc1ccc(-n2ncc(C(=O)N3CCN(C(=O)c4ccco4)CC3)c2C2CCN(C(=O)OC(C)(C)C)CC2)cc1C,i,i,nt,i,28.2µM
CCCN1CNc2c(c(=O)[nH]c(=S)n2CCc2cccc(Cl)c2)C1,nt,nt,nt,i,i
Cc1[nH]c2c(ccc3cccnc32)c1C,?,i,i,i,i
CC(=O)c1cccc(NC(=O)CSc2ccc(-c3ccco3)nn2)c1,i,i,nt,i,11.2µM
O=S(=O)(CCOc1ccccc1)c1nc2ccccc2[nH]1,i,i,i,i,44.7µM
SMILES,USP1 inh,GALK inh,Coupling enz,TrxR1 substrate,TrxR1 inh
N#Cc1ccc(/C=C2\C=Cc3ccccc32)cc1,nt,nt,nt,i,i
Cc1cc(S(=O)(=O)ON2C(=O)c3ccccc3C2=O)ccc1F,i,i,i,i,?
CN(C)c1ccc(/C=C/C(=O)c2cccnc2)cc1,28.2µM,i,i,i,i
Cc1ccc(/C=C/C(=O)c2ccc([N+](=O)[O-])o2)cc1,i,nt,nt,i,6.31µM
O=C1C=C(NCc2ccccc2)CCC1,i,i,i,i,i
COc1cccc2c1C(=O)c1c(O)c3c(c(O)c1C2=O)C[C@@](O)(C(C)=O)C[C@@H]3O[C@H]1C[C@H](N)[C@H](O)[C@H](C)O1,5.6µM,nt,-52!,i,i
O=C1CCCN1CCC1CCN(C2CC(=O)N(c3ccc(Cl)cc3)C2=O)CC1 (stereo not given),i,i,i,i,39.8µM
COc1ccc(C(=O)N(Cc2ccccc2)Cc2ccc(OC)c(COc3ccc(NC(C)=O)cc3)c2)cc1,nt,nt,nt,i,i
COCC(=O)N1CCc2nc(-c3ccc(OC)cc3C)c3c(c2C1)CO[C@@H](c1ccccc1)C3,nt,nt,i,nt,nt
